Results filed as inconclusive are left out. Activity calls are given as the source filed them. The call rests on the fitted dose curve; in most records, active means well fitted curve in the direction sought with a large enough effect; inconclusive means small, poorly fitted or top-dose-only effect, or another doubt; inactive means no such curve, though single readings can be large; an effect the other way counts as inactive or inconclusive.
How the values were obtained:
[1] = Primary redox qHTS assay for identification of artifact compounds. (AID 1845223)
In short: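 Amplex Red (25 uM) and HRP (250 mU/mL) in HBSS, with compounds for 15 min, then 250 uM DTT for 30 min, room temperature, dark. Fluorescence 525/598 nm read; normalized to DMSO and 10 uM DA3003; Hill fit.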

[2] = Quantitative High-Throughput drug screen in 47 multiple myeloma cell lines against the NCATS MIPE library collection: FR4_PLB cell viability assay (AID 1918924; further: nearly all actives have a fitted effect of over 35% in size)
In short: (§1)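 CellTiter-Glo luminescence (ATP) after 48 h compound exposure, 37C/5% CO2; 500 cells/well; MIPE 4.0 approved/investigational drugs pinned in; DMSO = 100%, media only = 0% viability.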

[3] = Quantitative High-Throughput drug screen in 47 multiple myeloma cell lines against the NCATS MIPE library collection: Delta47_JCRB cell viability assay (AID 1918925; further: nearly all actives have a fitted effect of over 45% in size)
In short: (§2)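 Steps: seed 500 cells per well; pin-transfer MIPE 4.0 library; incubate 48 h at 37C, 5% CO2, humidified; add CellTiter-Glo, 5 min room temperature; read luminescence.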

[4] = Quantitative High-Throughput drug screen in 47 multiple myeloma cell lines against the NCATS MIPE library collection: EJM_DSMZ cell viability assay (AID 1918926; further: nearly all actives have a fitted effect of over 30% in size)
In short: as §2

[5] = Quantitative High-Throughput drug screen in 47 multiple myeloma cell lines against the NCATS MIPE library collection: AMO1_DSMZ cell viability assay (AID 1918927; further: nearly all actives have a fitted effect of over 30% in size)
In short: as §2

[6] = Quantitative High-Throughput drug screen in 47 multiple myeloma cell lines against the NCATS MIPE library collection: ARP1_JJKsccF8 cell viability assay (AID 1918928; further: nearly all actives have a fitted effect of over 40% in size)
In short: (§3)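 Luminescence from CellTiter-Glo, taken after 5 min at room temperature, reports cellular ATP as viability. Cells (500 per well) had been treated 48 h at 37 °C with MIPE 4.0 compounds, scaled between DMSO and medium-only controls.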

[7] = Quantitative High-Throughput drug screen in 47 multiple myeloma cell lines against the NCATS MIPE library collection: ARD_JJKsccE7 cell viability assay (AID 1918929)
In short: as §2

[8] = Quantitative High-Throughput drug screen in 47 multiple myeloma cell lines against the NCATS MIPE library collection: Karpas620_DSMZ cell viability assay (AID 1918959); further: nearly all actives have a fitted effect of over 30% in size
In short: as §1

[9] = Quantitative High-Throughput drug screen in 47 multiple myeloma cell lines against the NCATS MIPE library collection: KMM1_JCRB cell viability assay (AID 1918960); further: nearly all actives have a fitted effect of over 30% in size
In short: as §3

[10] = Quantitative High-Throughput drug screen in 47 multiple myeloma cell lines against the NCATS MIPE library collection: Karpas417_ECACC cell viability assay (AID 1918961); settings: Karpas417 myeloma viability, CellTiter-Glo ATP luminescence, 48 h; viability (% of DMSO): at 45.8 µM (top of the series)
In short: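 Myeloma cells (500 per well) were exposed to MIPE 4.0 compounds by pin transfer and incubated 48 hours at 37C, 5% CO2. Viability was read as ATP by CellTiter-Glo luminescence, normalised to DMSO (100%) and media-only (0%) wells.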

Measured: Potency
Potency means the concentration at half of the fitted maximal effect.

CC(C)(O)c1cc2nc(-c3cnc(N)nc3)nc(N3CCOCC3)c2s1
active: [2] 235 nM | [3] 29.6 nM | [4] 743 nM | [5] 93.5 nM | [6] 18.7 nM | [7] 105 nM | [8] 166 nM | [9] 33.2 nM | [10] 14.8 nM
inactive: [1]

CC(C)c1cnn2c(NCc3ccccc3)cc(N[C@@H](CO)[C@H](O)CO)nc12
inactive: [1]
active: [2] 264 nM | [3] 166 nM | [4] 235 nM | [5] 118 nM | [6] 264 nM | [7] 148 nM | [8] 296 nM | [9] 166 nM | [10] 83.3 nM

Cc1cc(C(=O)N2CCN(c3cccc(Cl)c3)CC2)n(-c2ccccc2)n1
active: [2] 148 nM | [3] 833 nM | [5] 33.2 nM | [6] 590 nM | [7] 264 nM | [8] 29.6 nM | [9] 187 nM
inactive: [1]

COC(=O)Nc1nc2ccc(C(=O)c3ccc(F)cc3)cc2[nH]1
inactive: [1]
active: [2] 264 nM | [3] 418 nM | [5] 296 nM | [6] 418 nM | [7] 332 nM

Cn1cc(-c2[nH]c3cc(NC(=O)[C@H](N)C4CCCCC4)cc4c3c2C=NNC4=O)cn1
inactive: [1]
active: [2] 296 nM | [3] 935 nM | [4] 526 nM | [5] 2960 nM | [6] 7430 nM | [7] 4690 nM | [9] 526 nM

COc1cccc(Nc2c(C(N)=O)cnc3c(C)cc(S(=O)(=O)c4cccc(C(=O)N(C)C)c4)cc23)c1
inactive: [1] | [2] | [3] | [4]
active: [5] 12900 nM | [7] 12900 nM | [9] 10200 nM

CC[C@@H]1C(=O)N(C)c2cnc(Nc3ccc(C(=O)NC4CCC(N5CCN(CC6CC6)CC5)CC4)cc3OC)nc2N1C(C)C (some centres not stated)
inactive: [1]
active: [2] 59 nM | [3] 1480 nM | [4] 743 nM | [5] 118 nM | [6] 132 nM | [7] 83.3 nM | [9] 52.6 nM | [10] 3320 nM

Cc1ccc2nc(NC(=O)CSc3nc4c(c(=O)n3-c3ccccc3)SCC4)sc2c1
inactive: [1]
active: [2] 5900 nM | [3] 18700 nM | [4] 6620 nM | [5] 9350 nM | [7] 13200 nM | [10] 23500 nM

CCN(CC)CCNC(=O)c1ccc2nc(-c3ccccc3)c(-c3ccc(CN4CCC(n5c(=O)[nH]c6ccccc65)CC4)cc3)nc2c1
inactive: [1]
active: [2] 14800 nM | [3] 662 nM | [4] 18700 nM | [5] 1050 nM | [7] 2640 nM | [8] 935 nM | [9] 1660 nM | [10] 1050 nM

COc1cc(-c2nn(C3CCC(N4CCN(C(C)=O)CC4)CC3)c3ncnc(N)c23)ccc1NC(=O)c1cc2ccccc2n1C (configuration not stated)
active: [2] 5260 nM | [4] 20900 nM | [5] 590 nM | [7] 372 nM | [9] 372 nM
inactive: [1] | [10]

Cc1cc(Nc2nc(N[C@@H](C)c3ccc(F)cc3)c(C#N)cc2F)n[nH]1
active: [3] 2960 nM | [4] 16600 nM | [5] 235 nM | [6] 1050 nM | [7] 332 nM | [8] 296 nM | [9] 1870 nM | [10] 209 nM
inactive: [1]

COc1ccc2c(c1)CC[C@@H](CN(C)CC(=O)O)[C@H]2c1ccccc1
inactive: [1]
active: [2] 1050 nM | [5] 590 nM | [6] 3320 nM | [7] 1320 nM | [9] 1320 nM

Cc1coc2c1C(=O)C(=O)c1c-2ccc2c1CCCC2(C)C
active: [1] 9470 nM | [2] 20900 nM | [3] 8330 nM | [5] 20.9 nM | [6] 16600 nM
inactive: [8]

c1ccc2c(CCNc3ccc(Nc4ccncc4)cc3)c[nH]c2c1
active: [3] 18700 nM | [5] 1480 nM | [9] 2960 nM
inactive: [1] | [2]

COc1cc2c(cc1-c1c(C)noc1C)ncc1[nH]c(=O)n([C@H](C)c3ccccn3)c12
inactive: [1]
active: [3] 418 nM | [4] 10500 nM | [5] 332 nM | [6] 332 nM | [7] 296 nM | [8] 5900 nM | [9] 5900 nM | [10] 148 nM

Cc1cn2c(-c3cn[nH]c3)cnc2c(Nc2ccc(C(=O)N3CCNCC3)cc2F)n1
inactive: [1] | [5]
active: [3] 7430 nM | [4] 18700 nM | [6] 23500 nM | [7] 5900 nM

O=c1c2ccccc2nc2n1CCc1c-2[nH]c2ccccc12
active: [8] 18700 nM
inactive: [1] | [2] | [5] | [7] | [10]

Cc1cc(Nc2ncnc3ccc(-c4ccc(CNCCS(C)(=O)=O)o4)cc23)ccc1Oc1ccn2ncnc2c1
active: [3] 1660 nM | [4] 20900 nM | [5] 935 nM | [6] 11800 nM | [7] 2350 nM | [8] 5260 nM | [9] 1180 nM
inactive: [1]

COc1ccc2c(OCc3nnc4ccc(-c5ccccc5)nn34)ccnc2c1
inactive: [1] | [2] | [3] | [5] | [6] | [8] | [9]

CC(C)c1noc(N2CCC(COc3ccc(-c4ccc(S(C)(=O)=O)cc4)nc3)CC2)n1
inactive: [1] | [5] | [7] | [8] | [10]
active: [2] 6620 nM

CC(C)c1nn(-c2c(Cl)cccc2Cl)c2nc(Cc3ccc(OCCO)cc3)[nH]c(=O)c12
active: [2] 105 nM | [3] 166 nM | [6] 118 nM
inactive: [1] | [5] | [7] | [8] | [9] | [10]

Cn1c(CNc2ccc(C(=N)N)cc2)nc2cc(C(=O)N(CCC(=O)O)c3ccccn3)ccc21
inactive: [1] | [2] | [5] | [6] | [7] | [8] | [9]

COc1cccc2c(NCc3ccccc3)nc(-n3c(N)nc4ccccc43)nc12
active: [3] 2960 nM | [4] 6620 nM | [5] 1050 nM | [6] 7430 nM | [7] 4690 nM | [8] 1480 nM | [9] 1660 nM
inactive: [1]

Cn1c(=O)n(-c2ccc(C(C)(C)C#N)cc2)c2c3cc(-c4cnc5ccccc5c4)ccc3ncc21
active: [2] 9.3 nM | [4] 833 nM | [6] 18.7 nM
inactive: [1]

COc1ccc(OC)c(-c2nnc3ccc(-c4ccc(OC)c(O[C@@H]5CCOC5)c4)nn23)c1
active: [2] 11800 nM | [3] 9350 nM | [5] 26400 nM | [6] 18700 nM | [7] 16600 nM | [8] 8330 nM | [9] 8330 nM | [10] 10500 nM
inactive: [1]

C=CC(=O)Nc1cccc(Oc2nc(Nc3ccc(N4CCN(C)CC4)cc3)ncc2Cl)c1
active: [3] 1870 nM | [4] 23500 nM | [5] 5260 nM | [6] 13200 nM | [7] 16600 nM | [8] 5260 nM | [9] 9350 nM
inactive: [1]

CN(C1CCc2c(c3ccccc3n2CC(=O)O)C1)S(=O)(=O)c1ccc(F)cc1 (configuration not stated)
active: [5] 2640 nM | [7] 5260 nM | [8] 2960 nM | [9] 2350 nM | [10] 743 nM
inactive: [1] | [2]

CCOC(=O)C1=C(C)NC2=C(C(=O)CC(C)(C)C2)C1c1ccc(-c2ccccc2)cc1 (configuration not stated)
active: [2] 20900 nM | [3] 14800 nM | [6] 23500 nM
inactive: [1]

CCCCCN(CCC12CC3CC(CC(C3)C1)C2)C(=O)NCCCc1ccncc1
active: [2] 18700 nM | [4] 23500 nM | [5] 14800 nM | [7] 11800 nM | [8] 2960 nM
inactive: [1] | [9]

Cc1c(NC(=O)OC[C@@H]2COCCN2)cn2ncnc(Nc3ccc4c(cnn4Cc4cccc(F)c4)c3)c12
active: [2] 1320 nM | [3] 833 nM | [5] 3320 nM | [7] 11800 nM | [8] 18700 nM | [9] 14800 nM
inactive: [1]

CCCn1c(=O)c2[nH]c(-c3cnn(Cc4cccc(C(F)(F)F)c4)c3)nc2n(CC)c1=O
active: [2] 5900 nM | [9] 1660 nM
inactive: [1] | [3] | [5] | [8]

Cc1cn(-c2cc(NC(=O)c3ccc(C)c(Nc4nccc(-c5cccnc5)n4)c3)cc(C(F)(F)F)c2)cn1
active: [2] 20900 nM | [9] 264 nM
inactive: [1] | [3] | [5] | [8]

CC(C)(O)CCc1ccc(OCc2cc(-c3cccc(OC(F)F)c3)c3ncccc3c2)cc1
inactive: [1] | [2] | [4] | [5] | [7] | [8] | [9]

O=C(CCCCCCC(=O)Nc1ccc([C@H]2O[C@@H](CSc3nc(-c4ccccc4)c(-c4ccccc4)o3)C[C@@H](c3ccc(CO)cc3)O2)cc1)NO
inactive: [1] | [7] | [8] | [9]
active: [2] 11800 nM | [3] 11800 nM | [6] 10500 nM

Nc1nc(NCCNc2ncc(-n3ccnc3)c(-c3ccc(Cl)cc3Cl)n2)ccc1[N+](=O)[O-]
inactive: [1] | [10]
active: [2] 13200 nM | [3] 1480 nM | [6] 11800 nM | [7] 6620 nM

CS(=O)(=O)c1ccc(-c2cnc(N)c(C(=O)Nc3ccccc3)n2)cc1
active: [2] 18700 nM
inactive: [1] | [7] | [8]

C[C@@H](Oc1cc(-c2cnn(C3CCNCC3)c2)cnc1N)c1c(Cl)ccc(F)c1Cl
inactive: [1]
active: [3] 2090 nM | [4] 18700 nM | [5] 18700 nM | [6] 8330 nM | [7] 11800 nM | [8] 14800 nM | [9] 13200 nM | [10] 2640 nM

NCC(=O)Nc1ccc(-n2nc(C(F)(F)F)cc2-c2ccc3c(ccc4ccccc43)c2)cc1
inactive: [1] | [8]
active: [3] 18700 nM | [4] 23500 nM | [5] 66.2 nM | [6] 23500 nM | [7] 148 nM | [9] 5260 nM
